# Screening data from PubChem.
# Hits are enriched below; roughly 19% of the tested compounds scored in any of these assays.
# DT40 TDP1 CPT: DT40-hTDP1 cell growth loss with CPT; 12% of 420,000 active; Potency, µM (series often up to 46.2 µM), usual class: inhibitors; AID 686979; chicken DT40 Tdp1-/-;hTDP1 cells + 20 nM CPT, ATP luminescence, 48 h; also: nearly all actives have a fitted effect of over 55% in size
#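 Chicken DT40 Tdp1-/- cells stably complemented with human TDP1 were seeded at 400 cells/well in medium containing 20 nM camptothecin, exposed to pin-transferred compounds, and grown at 37 °C for at least 48 hr. Viability was read as ATP luminescence.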
# TDP1 cell noCPT: qHTS for Inhibitors of human tyrosyl-DNA phosphodiesterase 1 (TDP1): qHTS in cells in absence of CPT; DT40 Tdp1-/- hTDP1 cells, no CPT, ATP luminescence, 48 h; Potency, µM (highest dose often 46.2 µM), usual class: inhibitors; 15% of 420,000 active; also: nearly all actives have a fitted effect of over 55% in size
#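 Chicken DT40 Tdp1-/- cells stably complemented with human TDP1 were seeded at 400 cells/well with DMSO in place of 20 nM camptothecin. After compound pinning, cells grew at least 48 hr at 37 °C; viability read by CellTiter-Glo luminescence.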
# IL1B secr inh: blocks inflammasome-driven IL-1 beta release | THP-1 LPS/ATP IL-1B secretion, AlphaLISA, 16 h; hits give low values | activity change, % at 57.5 µM | 4.7% of 360,000 active | AID 743279; in the data active = activity change below about -50%; inconclusive = mostly about -30% to -49%
#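 THP-1 cells pretreated 1 hr with compounds (up to 57.5 uM final), then stimulated with LPS (250 ng/mL final) plus ATP (1.25 mM final); secreted IL-1B measured by AlphaLISA after 16 hr, decreased signal indicating inhibition.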
# uPA generation: cell surface uPA generation inhibition | 0.31% of 330,000 active | cell surface uPA generation assay, qHTS | Potency, µM (titrated, usually from 38.3 µM), usual class: inhibitors; active = well fitted inhibition curve with a large enough effect; inconclusive = small, poorly fitted or top-dose-only effect; inactive = no such curve, though single readings can be large or run the other way; tested in mouse RAW 264.7 cells; also: nearly all actives have a fitted effect of over 55% in size
# HT1080 IDH1KD tx: kills HT-1080 cells with IDH1 knockdown; HT-1080 IDH1 knockdown viability, ATP luminescence, 48 h; Potency, µM (doses to about 46.1 µM), hits mostly cytotoxic; 2% of 360,000 active; AID 686971
#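 HT-1080-IDH1KD cells (IDH1 knocked down), 750/well in RPMI with 5% FBS, treated with compound 48 h at 37 degrees C. Viability by CellTiter-Glo luminescence, normalised to DMSO and no-cell wells; concentration-response curves classed.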
# HT1080NT lethal: kills 2HG-producing HT-1080-NT fibrosarcoma cells; 1.6% of 360,000 active; AID 686970; HT-1080-NT fibrosarcoma viability, CellTiter-Glo ATP luminescence, 48 h; Potency, µM (highest dose often 46.1 µM), actives largely listed as cytotoxic;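 also: NT is the 2HG producing partner of a matched IDH1 knockdown line; nearly all actives have a fitted effect of over 55% in size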
#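 Compounds were tested in concentration-response format on HT-1080-NT cells for 48 hours at 37 degrees C. Cell viability came from CellTiter-Glo luminescence; curves were classified by r2, response magnitude and activity.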
# A number is an active result; n = inactive; u = inconclusive; x = no result given. Unless noted, calls follow the shape of the dose curve; as a rule, active = well fitted curve in the direction sought with a large enough effect; inconclusive = small, poorly fitted or top-dose-only effect, or another doubt; inactive = no such curve, though single readings can be large; an effect the other way counts as inactive or inconclusive.
SMILES,DT40 TDP1 CPT,TDP1 cell noCPT,IL1B secr inh,uPA generation,HT1080 IDH1KD tx,HT1080NT lethal
Cc1ccc2nsnc2c1NC(=O)CCl,u,21µM,n,u,u,u
Oc1ccc(/C=N/Nc2ccc(Cl)nn2)c(O)c1O,u,21µM,n,u,n,n
Cc1nc([N+](=O)[O-])c(SCC(N)=O)n1Cc1ccccc1,n,u,n,u,n,n
CCc1cccc(CC)c1NC(=O)C(CC)n1nc(C)n2c(cc3cc(C)ccc32)c1=O (stereo not given),u,21µM,x,x,x,x
CCN(CC)c1ccc(NC(=O)C2CCN(S(=O)(=O)c3c(C)noc3/C=C/c3ccccc3F)CC2)c(C)c1,21µM,16µM,x,x,x,x
Cc1ccc(C2=NOC(=O)/C2=C\c2ccccc2)cc1,u,u,n,n,n,n
CCOc1ccc(CNS(=O)(=O)c2cc(-c3cc(C)no3)ccc2OC)cc1OC,n,n,n,n,n,n
COc1ccc(OC)c(CNC(=O)Cn2ncc3c([nH]c4ccc(C)cc43)c2=O)c1,n,n,x,x,x,x
Cc1ccc(CN(Cc2ccco2)C(=O)c2ccco2)cc1,u,n,n,n,n,n
Cc1cccc(CN2CCN(CC(=O)Nc3c(C)cccc3C)S2(=O)=O)c1,u,16.4µM,x,x,x,x
CC[n+]1ccc2cc(OC)c(OC)cc2c1Cc1ccc(OC)c(OC)c1,u,u,n,n,n,n
Cc1sc2ncnc(N(C)Cc3cccs3)c2c1C,u,u,n,n,n,n
CCCN1C(=O)c2ccccc2NC1c1ccc(OC)c(COc2cccc(OC)c2)c1 (stereo not given),u,16µM,x,x,x,x
CCCCN(CC)Cc1ccc(CNC(=S)Nc2ccc(C)cc2Cl)o1,16.4µM,18.4µM,-62.3,n,n,u
CC1(C(=O)NS(=O)(=O)c2ccc(C#N)cc2)CCN1C(=O)Cc1ccccc1Cl (stereo not given),n,n,n,x,u,n
COc1ccc(C(=O)/C=C/c2ccc(OC)c(CN3CCOCC3)c2)cc1,u,23.1µM,-100.1,n,u,n
CN(C)CCNC(=O)c1ccc2c(c1)N(Cc1ccc(F)cc1)CCS2,26µM,16µM,n,n,n,n
O=C(Nc1ccc(S(=O)(=O)Nc2ncccn2)cc1)C1COc2ccccc2O1 (stereo not given),n,n,n,n,n,n
CC(C)(C)c1ccc(C(=O)C[n+]2ccccc2Cl)cc1,n,u,x,x,x,x
Cc1ccc(S(=O)(=O)c2c(N)n(Cc3ccco3)c3nc4ccccc4nc23)cc1,u,18.4µM,n,n,u,u
CC(=O)N1CCc2c(sc3c2c(=O)n(Cc2ccccc2)c(=O)n3Cc2ccccc2F)C1,21µM,21µM,x,x,x,x
O=C(NCc1ccccc1)C12CN(Cc3ccccc3)CC1C(c1cccc([N+](=O)[O-])c1)=NO2 (stereo not given),u,23µM,u,n,n,n
Cc1cccn2c(=O)c(/C=C(\C#N)S(=O)(=O)c3ccccc3)c(Oc3ccc(Cl)cc3)nc12,u,18.4µM,n,n,n,n
CC(=O)N1CCN(C(=O)COC(=O)COc2ccc(C#N)cc2)CC1,n,n,n,n,n,n
COc1cc([N+](=O)[O-])ccc1NC(=O)NCC1CCN(Cc2ccc(Cl)cc2)CC1,u,u,-79,n,u,u
O=C(NCc1ccccc1)c1cccc(NC(=O)C2CCC2)c1,n,n,n,n,n,n
Cc1nn(CC(=O)Nc2cccc(C(F)(F)F)c2)c(=O)c2nn(-c3ccccc3)c(C)c12,n,n,x,x,x,x
Nc1sc(-c2ccccc2)n[n+]1Cc1cccc2cccnc12,u,23.1µM,u,n,n,n
Cc1sc2ncnc(NCc3ccccc3)c2c1C,13µM,15µM,-68,n,n,n
CCCCN1C(=O)C(O)(c2c(C)[nH]c3ccccc23)c2ccccc21 (stereo not given),5.8µM,5.8µM,x,x,x,x
